Screening data deposited in PubChem BioAssay by several laboratories.
M1 agonist: agonists of M1 muscarinic receptor | CHO-M1 cells, Fluo-4 calcium fluorescence, agonist mode; active compounds read high | B-score at 10 µM | 3% of 64,000 active | AID 626;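 active = fluorescence rise, raw or as B-score row- and column-corrected plate score, outside the 99.7% band of its plate's samples, either direction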
Abs 340nm: compound absorbs light at 340 nm; compound absorbance at 340 nm, fold over control; fold change at 10 µM; 65,000 tested, under 10 active; AID 708;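 active = at 10 µM dose, initial 340 nm absorbance at least 2 fold that of control wells; inactive = change under 2 fold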;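 also: initial absorbance extrapolated from kinetic A340 decline of NADH oxidation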
Autofluor 339: intrinsic fluorescence of library compounds, ex339/em460 – biochemical, MLSMR library, data from DPM-DC assay, artefact control, profiling panel | compound autofluorescence, ex339/em460 nm, NADH buffer; active compounds read high; 1 = no-compound wells, NADH background | fluorescence fold increase at 10 µM | 5.5% of 65,000 active;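 active = at 10 µM, mean starting fluorescence two-fold or more over control wells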;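 also: signal is the first read of a kinetic run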
M1 antagonist: antagonists of rat M1 muscarinic receptor; B-score at 10 µM; 3.4% of 64,000 active; P08482; AID 628; CHO-M1 cells, Fluo-4 calcium, ACh EC80 antagonist mode; active compounds read low;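 active = calcium fluorescence response, raw or row-and-column corrected B-score, differing from the plate sample mean either way at a set confidence level, mostly lower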
Target sequence (P08482 whole entry, looked up): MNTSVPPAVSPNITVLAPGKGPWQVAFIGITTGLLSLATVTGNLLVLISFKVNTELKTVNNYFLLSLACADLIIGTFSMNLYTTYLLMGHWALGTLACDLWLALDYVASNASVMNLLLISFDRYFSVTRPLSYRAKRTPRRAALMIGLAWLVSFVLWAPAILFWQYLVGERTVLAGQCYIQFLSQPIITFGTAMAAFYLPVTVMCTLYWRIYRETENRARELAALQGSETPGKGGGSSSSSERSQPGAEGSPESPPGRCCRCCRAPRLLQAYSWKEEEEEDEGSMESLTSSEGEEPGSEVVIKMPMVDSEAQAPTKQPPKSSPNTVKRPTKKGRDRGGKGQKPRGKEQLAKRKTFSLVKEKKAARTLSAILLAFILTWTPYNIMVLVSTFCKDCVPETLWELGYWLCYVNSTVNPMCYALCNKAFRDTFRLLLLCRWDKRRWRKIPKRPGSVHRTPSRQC
NADH enzymes: inhibitors of enzymes used to reach an NAD/NADH endpoint; coupled PK/LDH NADH assays, four targets; 0.02% of 65,000 active; IC50, µM (titrated, usually from 10 µM), inactives show at the highest dose inhibition;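 active = single-dose screening hits from any of four coupled enzyme assays that gave an IC50 when retested across doses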;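 also: the DPM-DC format reads NADH fluorescence rather than 340 nm absorbance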
Htt clearance: mutant huntingtin protein clearance; HeLa Exon1htt(103Q)mCFP, aggregate imaging; zero = plate's median compound well; inhibition, % at 1.5 µM; 0.42% of 47,000 active; AID 853;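 active = inhibition of aggregate fluorescence above about 70%, also judged a hit by eye on the cell image, limit read from the data, passing the limit was not always enough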;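 also: cells exposed to compound for three days before fixation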
Numbers without * were called inactive; . = no result shown. Hits are enriched below; roughly 9.3% of the tested compounds scored in any of these assays.

SMILES	M1 agonist	Abs 340nm	Autofluor 339	M1 antagonist	NADH enzymes	Htt clearance
CCc1c(C)c(C#N)c2nc3ccccc3n2c1N(C)C	1.1	1	1.2	2.3*	8%	-40
COc1cc2nc(NCCN3CCOCC3)n3nc(-c4ccccc4)nc3c2cc1OC	-0.56	1	2.9*	-1.7	11%	.
CC(C)Cn1cc(C(=O)NCCCN2CCCC2=O)c2c3ccccc3n(C)c2c1=O	-0.021	1	3.9*	-0.14	14%	.
COc1ccc(-n2c(SCC(=O)Nc3nccs3)nc3c(c2=O)SC(C)C3)cc1 (configuration not stated)	0.017	1.1	1	0.82*	8%	.
CCOC(=O)c1ccc(S(=O)(=O)n2c(CN3CCCCC3)nc3ccccc32)cc1	0.28	1	1.1	-0.46	2%	10
CCOc1ccccc1N1CCN(Cc2cccc(OC)c2OC)CC1	-0.024	1.1	1.1	-0.22	17%	51
Cn1c(C(=O)NCCCN2CCOCC2)cc2c(=O)n(C)c3ccccc3c21	-0.37	1	1.3	-0.34	6%	-5
O=C1c2ccccc2NC(c2ccccc2)N1Cc1ccco1 (configuration not stated)	-0.14	1	2.2*	0.28	5%	.
COc1ccc(N(C(=O)Cc2cccs2)C(C(=O)NC2CCCCC2)c2cccn2C)cc1OC (configuration not stated)	.	.	.	.	.	94*
CC(=O)Oc1ccc2oc(C)c(C(=O)N3CCOCC3)c2c1	-0.036	1	1.1	0.044	0%	.
Cc1ccc(-n2ncc3c(=O)n(CC(=O)Nc4cccc(Cl)c4)cnc32)cc1C	-0.42	0.98	2.7*	-0.087	4%	-30
CC(=O)NCC(=O)N(c1ccccc1)C1(C(=O)NC2CCCCC2)CCCCC1	-0.62	0.97	1.1	0.018	6%	.
Brc1c(CSc2nncn2-c2ccccc2)nc2sccn12	-0.0099	0.99	0.96	0.053	3%	.
O=c1cc(-c2ccccc2)[nH]c2ccccc12	-0.17	1.1	1.3	0.62	7%	-182
CCCc1cc(=O)oc2c(C)c(OCC(=O)c3ccc(N4CCCC4)cc3)ccc12	.	.	.	.	.	-37
OCCNc1nc(-c2ccccc2)c2ccccc2n1	-1.5	1	2.4*	-0.4	8%	.
O=C1CCCc2c1nc(-c1ccccc1)n2O	.	1.1	2.1*	.	47%	-12
CCOC(=O)Cn1c(=O)c2c(nc(Br)n2Cc2ccc(Cl)cc2)n(C)c1=O	0.16	1	1.1	0.71	4%	.
CCOC(=O)N1CCN(S(=O)(=O)c2ccc(C(=O)Nc3nc4c(s3)CC(C)CC4)cc2)CC1 (configuration not stated)	-0.074	1.1	4.6*	0.53	14%	31
CC(C)(C)c1[nH]nc2c1C(Cc1ccccc1)C(C#N)=C(N)O2 (configuration not stated)	-0.21	1	1.1	0.76	6%	.
CCn1c(Sc2ccc(N)cc2Cl)nc2ccccc21	-0.99	1.1	1.1	-0.35	0%	11
COc1ccc2c(CC(=O)NCc3ccc4c(c3)OCO4)coc2c1	0.51	1	1.1	0.0014	1%	48
CCOCCCn1c(=N)c(C(=O)NCCN2CCOCC2)cc2c(=O)n3cccc(C)c3nc21	-1.8	1	5.2*	-1.5	12%	-28
O=C(CSc1cccc2cccnc12)NCc1ccco1	0.29	1.1	4.9*	0.43	5%	.
CC1CCCCN1C(=O)Cn1cc(/C=C2/C(=O)Nc3ccccc32)c2ccccc21 (configuration not stated)	.	.	.	.	.	20
SMILES	M1 agonist	Abs 340nm	Autofluor 339	M1 antagonist	NADH enzymes	Htt clearance
CCOc1ccc(S(=O)(=O)NCC2CCCO2)c2cccnc12 (configuration not stated)	0.29	1	2.2*	1.6	4%	-12
CCCc1cc(=O)oc2cc(OCC(=O)Nc3cc(C)on3)ccc12	0.71	1.1	3.6*	0.47	9%	-26
Nc1c2c(nc3ccccc13)N(c1ccccc1)CC2	-0.72	1.1	2.3*	-1	21%	.
C=C(C)COc1ccc2c3c(c(=O)oc2c1OCC(=C)C)CCC3	0.65	1.1	2.1*	0.42	1%	10
COc1ccc(C2C(C(=O)N3CCOCC3)=C(C)NC3=C2C(=O)CC(C)(C)C3)c(OC)c1 (configuration not stated)	0.034	1.1	4.8*	-1.3	4%	-20
CCOC(=O)CSc1nc2ccsc2c(=O)n1C1CCN(C(=O)OCC)CC1	0.17	1	1.1	-0.69	5%	8
CC(C)C(NS(=O)(=O)c1cccs1)C(=O)NCc1ccc2c(c1)OCO2 (configuration not stated)	0.73	1	1.2	-0.022	3%	.
N=c1c(C(=O)NCC2CCCO2)cc2c(=O)n3ccccc3nc2n1Cc1cccnc1 (configuration not stated)	-0.23	0.98	3.7*	-0.77	3%	.
O=c1nc(-c2ccccc2)c2ccccc2[nH]1	0.034	1.1	2.7*	-0.96	15%	48
Cc1cc(C)c2c3c(cn2n1)c(=O)n(C)c(=O)n3C	.	.	.	.	.	-68
Cc1ccc(-c2nc(CSCC(=O)N3CCCC3)c(C)o2)cc1	0.58	1	1	-0.0082	6%	.
CS(=O)(=O)N(CC(=O)NCc1ccc2c(c1)OCO2)Cc1ccccc1	-0.61	1	1.1	-1	6%	59
CCCCC(CC)Cn1c2nc3ccccc3nc2c2c(=N)oc(C)nc21 (configuration not stated)	-0.5	1.1	2.4*	-0.085	8%	.
CC1CCN(C(=O)CSc2nnc(CSc3ncccn3)n2C)CC1	1.6	1	1.1	-0.018	3%	.
CC1(C)Cc2nc(N)c(C(=O)NCCO)cc2CO1	0.94	1.1	2.3*	6.6*	4%	.
Cc1nc2c3c(-c4ccccc4)nc(N4CCOCC4)nc3nn2c(C)c1CCC(=O)O	-0.25	1.1	3.7*	0.095	13%	.
CC1CN(c2oc(Cc3cccc4ccccc34)nc2C#N)CC(C)O1 (configuration not stated)	0.46	0.96	1.1	-0.14	11%	-13
CCCc1cc(=O)oc2c(CN3CCCC3)c(O)c(Cl)cc12	-0.29	1.1	2.4*	0.55	3%	-27
CCC1(C)N(O)C(C)(C)C(c2ccc(F)cc2)=[N+]1[O-] (configuration not stated)	.	.	.	.	.	4
COc1ccc(Cn2nnnc2C(c2cccs2)N2CCOCC2)cc1 (configuration not stated)	-0.0052	0.98	1	2.3*	8%	26
O=C(CN(Cc1ccc(F)cc1)C(=O)Cn1nnc2ccccc21)NCC1CCCO1 (configuration not stated)	-1	0.98	0.99	0.25	4%	-21
Cc1ccc(-c2nc(CSCC(=O)NCCCN3CCOCC3)c(C)o2)cc1	1.2	1	1.1	1.3	4%	-6
O=C(c1ccc(=O)oc1)N1CCCc2ccccc21	0.083	1.1	1.9	-0.018	8%	.
Cc1nc(NCCCO)c(C#N)c2c1COC(C)(C)C2	-0.38	1.1	2.3*	0.07	8%	3
